In ChEMBL document CHEMBL3988442, “University of Dundee, Small-Polar-MMV Screening Library” (2021):

The compounds below were run on Trypanosoma cruzi (assay: Trypanosoma cruzi phosphomannomutase and mannose-1-phosphate guanylyltransferase assay). Conditions: 10 µM.
Type: functional
Parameters: scale not given: direction of the effect not stated beside the values

Row | SMILES | Percent Effect
1 | O=C(C(CNCc1ccsc1)c1ccccc1)N1CCOCC1 (stereo not given) | 1.87%
2 | O=C(CCOc1cccc(F)c1)N1CCCC(n2cncn2)C1 (stereo not given) | -1.95%
3 | Cc1nc(C)n(CC2CCCCN2CCCS(=O)(=O)N(C)C)n1 (stereo not given) | 2.7%
4 | CCOC(C)c1nc(CN2CCNCC2)cs1 (stereo not given) | -3.09%
5 | CC1CCCN(CCNC(=O)c2cncnc2C(C)C)C1 (stereo not given) | -4.96%
6 | CC(C)NC(=O)c1sccc1N(C)S(=O)(=O)c1ccc(Cl)cc1 | -7.5%
7 | Cc1cc(C)n(C2CCCN(C(=O)c3cnc4onc(C)c4c3)C2)n1 (stereo not given) | -1.08%
8 | O=C(CCc1nc2cccnc2[nH]1)NCc1cccnc1 | 3.34%
9 | CSCCC(=O)N1CCCC1c1ccsc1 (stereo not given) | -4.76%
10 | COc1c(C)cnc(CSc2nnc(C)s2)c1C | 6.33%
11 | CCOc1cc(C)nc(N2CCN(C(=O)c3ccc[nH]3)CC2)n1 | -6.59%
12 | CC(C)NC(=O)N1CCC(n2ccc(C(F)(F)F)n2)CC1 | -2.74%
13 | CC(C)c1nnc2n1CCN(CCCS(=O)(=O)c1ccccc1)C2 | 6.18%
14 | Cc1cnn(CC2CN(Cc3nnc(C4CC4)o3)CCO2)c1 (stereo not given) | -4.18%
15 | CC(NC(=O)NCCCNS(C)(=O)=O)c1ccncc1 (stereo not given) | -2.97%
16 | CS(=O)(=O)CCC(=O)NC1(c2cccc(Br)c2)CC1 | 6.37%
17 | Cc1cc(CN2CCN(C(=O)c3sccc3C(C)C)CC2)no1 | 4.41%
18 | CC(=O)Nc1ccc(-n2ccc3nc(N4CCCC4)ncc3c2=O)cc1 | -2.36%
19 | Cc1nc(C)n(CC2CCCN2CCc2cccs2)n1 (stereo not given) | 7.89%
20 | Cc1nn(C)c(C)c1C1CCCN1C(=O)c1ccc(CN(C)C)cc1 (stereo not given) | 2.14%
